Shown are actives, neighbours in structure and some others; about 2.8% of the full set was active somewhere.
Peg3 prom inh: reduces Peg3 promoter-driven luciferase expression in HeLa | HeLa PEG-Prom luciferase reporter, luminescence, overnight | inhibition, % at 20 µM | 1.7% of 360,000 active | AID 588405;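 active = inhibition of at least 50% at 20 µM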
KKLEB cytotox: CF airway cell cytotoxicity counter-screen. KKLEB CF airway cells viability, ATPlite luminescence, overnight; active compounds read low; cells stimulated with P. aeruginosa culture filtrate. activity change (cytotoxicity), % at 5 µM. 0.36% of 360,000 active;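 active = corrected activity change at or below -50% at 5 µM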
MITF TRPM1 inh: reduces MITF-dependent TRPM1 promoter luciferase signal; 0.83% of 330,000 active; inhibition, % at 12.5 µM; SK-MEL-5 TRPM1 promoter luciferase, 24 h; AID 488899;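 active = mean inhibition across replicates of 60% or more, whatever share of single replicates reaches that level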
HIF-2a inh: blocks HIF-2a reporter activity | 786-0 RCC cells HIF-2a reporter, luciferase luminescence, overnight | inhibition, % at 18.8 µM | 0.72% of 360,000 active;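 active = inhibition of the luminescence signal of 40% or more relative to plate controls, in a single-dose primary screen at 18.75 µM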
CF NFkB inh: cystic fibrosis NF-kB activation inhibition; inhibition, % at 5 µM; 0.86% of 360,000 active; KKLEB NF-kB-GFP reporter, PAF-induced, GFP fluorescence overnight;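 active = at least 50% inhibition at 5 µM, scaled per plate between neutral and stimulator controls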;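 note: PAF is a Pseudomonas aeruginosa culture filtrate used as stimulus; plate controls were PAF-stimulated DMSO wells for no effect and unstimulated DMSO wells for full effect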
Shn3 3UTR inh: inhibitors of Schnurri-3 3'UTR reporter in osteoblasts. Clone20 osteoblast Shn3 3'UTR firefly luciferase, 24 h. 0.52% of 360,000 active. inhibition, % at 12.5 µM. AID 588674;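 active = mean inhibition of at least 75% with every replicate also reaching 75%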;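 note: 0% = median of neutral control wells and 100% = pilot-screen positive control compound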
CF NFkB conf: CF NF-kB inhibition confirmation, single concentration | inhibition, % at 5 µM | KKLEB CF airway cells, PAF-induced NF-kB-GFP fluorescence, overnight | shares compounds with CF NFkB inh | 64% of 1,300 active; in the data active = inhibition above about 40%;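 note: stimulus PAF is a Pseudomonas aeruginosa filtrate and not platelet activating factor; plate controls were DMSO wells with stimulus for no effect and unstimulated DMSO wells for full effect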
An asterisk follows results filed as active; x = no result shown.

SMILES	Peg3 prom inh	KKLEB cytotox	MITF TRPM1 inh	HIF-2a inh	CF NFkB inh	Shn3 3UTR inh	CF NFkB conf
Cc1ccc(NCC(=O)c2ccccc2)cc1Cl	13.5	-13.3	-9.1	-79.6	14.0	-61.4	x
COC(=O)c1ccc(Oc2nc3ccccc3n3c(C)nnc23)cc1	-3.6	11.1	-3.6	5.3	-30.8	-11.2	x
Cc1ccc(/C=N/NC(=O)c2cc(-c3ccncc3)nc3ccccc23)o1	4.1	-16.3	28.7	21.6	36.2	23.2	x
CC12CCC(=O)CC1CCC1C2CCC2(C)C1CCC2(O)C(=O)CO (stereo not drawn)	-37.5	13.3	-4.4	1.3	-53.8	-1.5	x
Cc1nc2c(O)c3c(c(O)c2nc1C)C1C=CC3CC1	92.7*	-33.5	63.2*	-3.7	83.0*	97.1*	85.4*
CCOC(=O)/C=C/C(=O)OCC(=O)Nc1ccc(OC)c(Cl)c1	13.3	5.9	-3.3	3.5	-10.8	-4.7	x
NS(=O)(=O)c1ccc(CCNC(=O)c2ccc3ccccc3n2)cc1	-101.0	-0.5	-14.5	-125.5	5.9	-29.9	x
COCCN1C(=O)Cc2c1nc(N)c1c(N)nc(N3CCN(c4ccc(F)cc4)CC3)c(C#N)c21	24.0	8.6	0.8	10.8	-12.9	-1.0	x
COc1ccc([C@H]2CC(=O)C=C(c3ccc(OC)c(OC)c3)C2)cc1	-49.9	-17.2	-41.2	-62.4	56.7*	13.6	35.8
COc1ccc(-c2ccc(CN3C(CC(C)C)C(=O)N(Cc4cn(Cc5ccco5)nn4)CCS3(=O)=O)cc2)cc1 (stereo not drawn)	19.4	-8.9	x	17.2	56.9*	31.3	36.0
Cc1ccc(C(=O)c2cc([N+](=O)[O-])ccc2N2CCCCC2)c(C)c1	16.9	-49.6	31.1	29.6	63.0*	33.7	83.2*
CS(=O)(=O)N(CC(=O)N1CCCC1)Cc1ccc(Cl)cc1	5.4	14.8	-3.1	15.0	-2.0	-16.8	x
Cc1ccc(C(=O)OC(C)C(=O)NC2CCCCC2)cc1S(=O)(=O)N1CCCCC1 (stereo not drawn)	2.1	-15.6	-1.7	1.6	28.9	19.0	x
O=C(OCCNc1nc(-c2ccccc2)nc2ccccc12)c1cccnc1	21.1	-6.1	-17.5	11.4	-7.3	80.8	x
COc1ccc(C(N)c2csc(Nc3nncc4ccccc34)n2)cc1 (stereo not drawn)	2.7	-26.8	x	-18.9	26.1	2.7	x
COC(=O)[C@H](CCSC)NC(=O)Cn1cnc2c(NCc3ccccc3)ncnc21	1.4	5.3	0.4	8.4	4.8	-24.0	x
COc1cccc(-c2ccc3ncnc(NCc4cccnc4)c3c2)c1	28.6	-15.8	-5.1	26.4	71.0*	4.7	83.4*
COc1ccc(Nc2nc(NCCO)nc(N3CCCC3)n2)cc1	5.5	14.0	-0.6	-4.0	-16.0	-4.7	x
O=C(CNc1cccc2ccccc12)N/N=C/c1ccc[nH]1	-5.8	-4.4	-10.8	-9.4	3.9	-0.4	x
COc1ccc(/C=N/NC(=O)c2[nH]c3ccc(Br)cc3c2-c2ccccc2)cc1	-9.8	-33.2	68.3*	26.1	81.0*	-17.9	81.4*
Cc1ccc(NC(=O)Nc2cccc([N+](=O)[O-])c2)cc1F	-183.3	-47.7	-31.9	-240.7	64.9*	27.1	51.6*
Cc1ccc(OCCNC(=O)c2ccccc2F)cc1	-38.8	-5.2	-11.8	-76.8	2.9	-22.2	x
COC(=O)c1cc(S(=O)(=O)NCCc2ccc(C)cc2)c[nH]1	1.3	6.9	5.9	19.3	0.7	-2.5	x
Cc1ccccc1-n1nnnc1SCC(=O)NNC(=O)c1ccc(NC(=O)CC#N)cc1	6.7	-8.4	0.5	-9.6	2.3	13.6	x
CCOC(=O)Nc1nc(-c2ccccc2)c(C(=O)c2ccccc2)s1	-27.4	-37.6	39.3	23.5	53.1*	22.4	77.2*
N=c1c(C(=O)NC2CCCCC2)cc2c(=O)n3ccccc3nc2n1Cc1ccc(F)cc1	-5.0	-5.3	2.0	3.3	6.2	14.6	x
CS(=O)(=O)c1ncc(Cl)c(C(=O)Nc2ccc(N3CCOCC3)cc2)n1	104.3*	-27.6	92.1*	15.3	91.5*	94.2*	78.8*
C/C(=N\OCc1ccc(C#N)cc1)c1ccccc1	-284.5	15.9	-87.3	-331.4	-21.3	-43.9	x
O=C(NC1CCCC1)C1c2ccccc2OCC(=O)N1C1CC1 (stereo not drawn)	x	x	x	7.4	x	x	x

Screening data deposited in PubChem BioAssay by several laboratories.
